# Bioassay records (PubChem BioAssay)
# IL1B secr inh: qHTS for Inhibitors of Inflammasome Signaling: IL-1-beta AlphaLISA Primary Screen | THP-1 LPS/ATP IL-1B secretion, AlphaLISA, 16 h; active compounds read low | activity change, % at 57.5 µM | 360,000 tested, 4.7% active | AID 743279, 2014; in the data active = activity change below about -50%; inconclusive = mostly about -30% to -49%
#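 Secreted IL-1B measured by AlphaLISA bead assay after 16 h compound exposure of THP-1 cells; compounds (final up to 57.5 uM) added 1 h before LPS (250 ng/mL) and ATP (1.25 mM) stimulation; lower signal means less secretion.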
# TDP1 cell noCPT: qHTS for Inhibitors of human tyrosyl-DNA phosphodiesterase 1 (TDP1): qHTS in cells in absence of CPT; Potency, µM (doses to about 46.2 µM), without a hit: at the highest dose activity change, negative = growth inhibition, usual class: inhibitors; DT40 Tdp1-/- hTDP1 cells, no CPT, ATP luminescence, 48 h; AID 686978, 2013; 420,000 tested, 15% active; also: potency is read from the fitted curve at half-maximal effect; nearly all actives have a fitted effect of over 55% in size
#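 Growth of hTDP1-complemented DT40 Tdp1-knockout cells is measured by ATP luminescence after at least 48 hr compound exposure at 37 °C, with DMSO substituting for the 20 nM CPT used in the parallel screen.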
# HT1080-NT tox: qHTS for induction of synthetic lethality in tumor cells producing 2HG: qHTS for the HT-1080-NT fibrosarcoma cell line. HT-1080-NT fibrosarcoma viability, CellTiter-Glo ATP luminescence, 48 h. Potency, µM (titrated, usually from 46.1 µM), for the others: at the top dose activity, negative = less viability, most hits filed as cytotoxic. 360,000 tested, 1.6% active;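 also: NT is the 2HG producing partner of a matched IDH1 knockdown line; potency is read from the fitted curve at half-maximal effect; 0% = DMSO-treated cells and -100% = media-only wells without cells; nearly all actives have a fitted effect of over 55% in size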
#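 Read-out is CellTiter-Glo luminescence after 10 minutes at room temperature, following 48 hours' compound treatment of HT-1080-NT cells (750 cells/well, RPMI, 5% FBS, 37 degrees C).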
# TDP1 cell CPT: qHTS for Inhibitors of human tyrosyl-DNA phosphodiesterase 1 (TDP1): qHTS in cells in presence of CPT; chicken DT40 Tdp1-/-;hTDP1 cells + 20 nM CPT, ATP luminescence, 48 h; Potency, µM (highest dose often 46.2 µM), for inactives: at the top dose activity change, negative = growth inhibition, actives largely listed as inhibitors; 420,000 tested, 12% active; also: potency is read from the fitted curve at half-maximal effect; nearly all actives have a fitted effect of over 55% in size
#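 Chicken DT40 Tdp1-/- cells complemented with human TDP1, 400 cells/well, exposed to compounds plus 20 nM camptothecin for at least 48 h at 37 C; viability read as ATP content by CellTiter-Glo luminescence.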
# HT1080 IDH1KD tx: qHTS for induction of synthetic lethality in tumor cells producing 2HG: qHTS for the HT-1080-IDH1KD cell line. 360,000 tested, 2% active. Potency, µM (highest dose often 46.1 µM), for the others: at the top dose activity, negative = toxicity, most hits filed as cytotoxic. HT-1080 IDH1 knockdown viability, ATP luminescence, 48 h;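 also: potency is read from the fitted curve at half-maximal effect; 0% = DMSO wells and -100% = cell-free medium wells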
#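 IDH1KD HT-1080 cells, 750/well, RPMI + 5% FBS; compound pinned after 2 h settling; 48 h, 37 °C; CellTiter-Glo luminescence; % activity normalised to DMSO and no-cell wells; curves fitted, classed by r2 and efficacy.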
# * = called active by the depositor; ? = inconclusive; · = no result given; [ ] = another dose, or the depositor's remark. Rows were chosen to be rich in hits. Some 19% of all compounds tested hit in one or more screens of this group. Unless noted, calls follow the shape of the dose curve; as a rule, active = well fitted curve in the direction sought with a large enough effect; inconclusive = small, poorly fitted or top-dose-only effect, or another doubt; inactive = no such curve, though single readings can be large; an effect the other way counts as inactive or inconclusive. Unless noted, % is scaled to controls: 0 for no effect and ±100 for the full control effect.
SMILES,IL1B secr inh,TDP1 cell noCPT,HT1080-NT tox,TDP1 cell CPT,HT1080 IDH1KD tx
COc1ccc(NC(=O)Cn2cc(C(=O)c3ccc(C)c(C)c3)c(=O)c3cc(OC)ccc32)cc1,·,-1.0%,·,-5.7%,·
Cc1ccc(CN2CCCN(CC(=O)Nc3ccc(C)cc3C)S2(=O)=O)cc1,·,14.6µM*,·,?,·
Fc1ccc(-n2c(=S)[nH]c3cccnc32)cc1,17.5,?,-1.3%,-29.5%,-0.4%
N=c1c2c(n(Cc3ccc(F)cc3)c3c1CCC3)CCCC2,0.0,1.03µM*,?,0.82µM*,?
CCOC(=O)c1c(-c2ccc(F)cc2)csc1NC(=O)C1CCCO1 (configuration not stated),0.0,?,4.9%,-13.8%,-9.4%
CCOc1ccccc1C(=O)N1CCc2cc(OC)c(OC)cc2C1COc1ccc(OC)cc1 (configuration not stated),·,20.6µM*,·,?,·
CC1(C)CC(=O)C=C(c2ccc(COC(=O)/C=C/c3ccccc3)cc2)C1=O,17.9,20.6µM*,-29.5%,?,-21.9%
COc1ccc(-c2c(C)c3ccc(O)c(CN4CCCC4)c3oc2=O)cc1,·,14.6µM*,·,?,·
C/C(=C\C=C(C#N)C#N)c1cc(C#N)c(N)o1,?,-26.7%,7.1%,0.2%,-0.9%
O=[N+]([O-])c1ccc(N2CCN(Cc3cccc([N+](=O)[O-])c3)CC2)cc1,-62.0*,4.11µM*,?,?,?
Cc1ccc(S(=O)(=O)N(C)C)cc1NC(=S)NC(C)CCCC(C)C (configuration not stated),-72.6*,?,?,25.9µM*,?
O=C(c1ccc(Br)o1)N1CCN(Cc2ccccc2Cl)CC1,-20.2,?,1.7%,?,1.4%
C=CC[C@@H](CC(=O)N(CCO)Cc1ccccc1)C(=O)N[C@@H](C)COC(=O)[C@@H](CC=C)Cc1ccc(F)cc1,-3.4,16.4µM*,0.8%,?,3.4%
O=C(Nc1nnc(COc2ccc(F)cc2)s1)c1cccs1,-3.6,-19.4%,-28.5%,-14.1%,?
Cc1c(C(=O)N2CCCC2)sc2ncnc(NCCN(C)C)c12,·,-11.2%,·,-3.2%,·
Clc1ccc(-c2nc3ccc(Cl)cn3c2Cc2ccccc2)cc1,24.5,?,-0.1%,?,8.8%
COc1ccccc1N1CCN(C(CNS(=O)(=O)c2cccs2)c2cccnc2)CC1 (configuration not stated),-11.1,?,2.5%,?,-1.2%
Cc1[nH]nc(SCC(=O)NCc2ccccc2)c1[N+](=O)[O-],26.7,-3.7%,7.2%,15.8%,16.3%
CCCN(CCC)CCCNC(=O)c1cc2c(=O)n(C)c3ccccc3c2n1C,-64.9*,25.9µM*,?,?,-19.1%
O=C(NC1(C(F)(F)F)C(=O)Nc2c1c(=O)[nH]c(=O)n2-c1ccccc1)c1ccccc1Cl (configuration not stated),·,-20.0%,·,-15.4%,·
O=C(Nc1cccnc1)c1cc(-c2ccco2)on1,-11.6,?,-11.2%[9.24 µM],9.2µM*,-0.5%
C=C(C1=CCN(S(=O)(=O)C(C)(C)C)[C@H]1CCO)c1ccccc1,21.0,16.4µM*,4.1%,?,-2.5%
CC(C)n1c(SCc2ccccc2F)nc2c1c(=O)n(C)c(=O)n2C,46.5,25.9µM*,-14.5%,20.6µM*,-9.8%
CC(C(=O)NCCCn1ccnc1)(c1ccccc1)c1ccccc1,-28.0,18.4µM*,0.7%,14.6µM*,-3.3%
COc1cccc2c1cc1c(=O)n(CC(=O)O)nc(C)n12,·,0.8%,·,6.5%,·
SMILES,IL1B secr inh,TDP1 cell noCPT,HT1080-NT tox,TDP1 cell CPT,HT1080 IDH1KD tx
N=c1c2c(n(Cc3ccc(Cl)cc3)c3c1CCC3)CCC2,-66.7*,2.31µM*,5.01µM*,2.31µM*,7.08µM*
O=C(Nc1ccc(Cl)c(S(=O)(=O)N2CCCCC2)c1)c1cccnc1,0.0,?,-11.6%,18.4µM*,-11.7%
COc1ccc(Nc2c3c(nc4ccccc24)CCC3)c(OC)c1,?,16.4µM*,18.4µM*,14.6µM*,16.4µM*
O=C(c1cccc(S(=O)(=O)NCc2ccccc2)c1)N1CCN(c2ccccc2)CC1,27.5,5.17µM*,?,6.51µM*,?
COc1ccc(-c2nc(CN3CCN(c4ncnc5ccccc45)CC3)c(C)o2)c(OC)c1,?,5.8µM*,-16.3%,8.2µM*,-23.3%
O=C(C[C@H]1C/C=C\CC[C@@H](Cc2ccc(F)cc2)C(=O)O[C@@H](c2ccccc2)CNC1=O)N[C@@H](CO)Cc1ccccc1,29.0,-18.0%,7.6%,-20.2%,4.2%
CC(C)c1ccc(CN(C(=O)/C=C/c2ccco2)C2CCS(=O)(=O)C2)cc1 (configuration not stated),-86.0*,?,3.4%,?,0.4%
CCOC(=O)c1ccc(NC(=S)NCCc2ccccc2F)cc1,71.9,23.1µM*,-16.7%,?,-6.7%
COc1ccc(OCC(=O)N2c3ccccc3CC2C)c([N+](=O)[O-])c1 (configuration not stated),-13.5,?,-1.4%,?,2.2%
CC(C)NC(=O)[C@@H]1C[C@@H](Sc2ccccn2)CN1C1CCN(C)CC1,·,-9.8%,·,6.3%,·
O=C(N/N=C/c1cc(Br)c(O)c(Br)c1)c1cc2c(ccc3ccccc32)o1,-22.9,?,-26.1%,13µM*,?
COc1ccc(-c2csc(NC(C)c3nc4cc(Cl)c(N5CCCCC5)cc4n3CCOCCO)n2)cc1 (configuration not stated),-23.5,?,?,13µM*,?
CCOc1ccc(OCC)c(NC(=O)CN2CCN(CC)CC2)c1,9.6,-20.3%,6.7%,-6.6%,9.2%
CCn1c2ccccc2c2nnc(SCCCn3c(=O)[nH]c4ccccc43)nc21,2.2,23.1µM*,-1.1%,?,17.1%
OC(CNCc1cccc(Cl)c1)c1ccccc1 (configuration not stated),0.0,?,-24.0%,-20.7%,-7.6%
CCOC(=O)C1CCN(c2ncnc3c2oc2ccc(Cl)cc23)CC1,41.2,?,?,?,-29.2%
CCOc1ccc(N(CC(=O)NCc2ccco2)C(=O)CCC(=O)Nc2nccs2)cc1,-12.4,-12.2%,3.2%,-13.4%,18.9%
Cc1ccc(C(=O)CSc2nnc(-c3snnc3C)n2C2CC2)cc1,6.7,?,28.2%,5.4%,20.5%
COc1cc(C(=O)N2CCN(C(=O)c3ccccc3)CC2)cc(OC)c1OC,3.9,3.8%,7.7%,1.7%,5.7%
Cc1cccc(N(Cc2ccccc2)C(=O)CCl)c1,-6.4,?,1.46µM*,2.31µM*,1.3µM*
